PubChem BioAssay (Tox21)
Inconclusive results are not listed. The source made the active and inactive calls. Calls come from the whole dose curve; as a rule, active = well fitted curve in the direction sought with a large enough effect in the repeat runs; inconclusive = weak or mixed curves; inactive = no such curve, though single readings can be large; an effect the other way counts as inactive or inconclusive.

Experiments:
[1] = qHTS RealTime-Glo MT Cell Viability Assay in HEK293 cells - 32 hour (AID 1224868); note: top concentration of the series differs between compounds; nearly all actives have a fitted effect of over 50% in size
Procedure, shortened: (§1)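 Assay medium contained NanoLuc luciferase plus cell-permeant prosubstrate, added with HEK293 cells at 600 cells/well. After 5 h at 37 C/5% CO2 compounds were added; plates stayed at 37 C for 40 h with serial luminescence reads.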

[2] = qHTS RealTime-Glo MT Cell Viability Assay in HepG2 cells - 40 hour (AID 1224870); note: nearly all actives have a fitted effect of over 50% in size
Procedure, shortened: (§2)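 HepG2 cells mixed with RealTime-Glo MT reagents (NanoLuc plus cell-permeant prosubstrate) were seeded at 600 cells/well, incubated 5 h at 37 C/5% CO2, then pinned with compounds in DMSO; nonlytic luminescence tracked viability during 40 h treatment.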

[3] = A CellTox Green Cytotoxicity Assay to monitor cytotoxicity in HEK293 cells - 40 hour (AID 1224871); note: nearly all actives have a fitted effect of over 45% in size
Procedure, shortened: (§3)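 Cells (HEK293, 600/well) and dye reagent are dispensed together. After 5 h at 37 C, 23 nL compound is pinned in. Plates stay at 37 C for 40 h with fluorescence read at 0h, 8h, 16h, 24h, 32h and 40h.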

[4] = qHTS RealTime-Glo MT Cell Viability Assay in HEK293 cells - 16 hour (AID 1224872); note: top concentration of the series differs between compounds; nearly all actives have a fitted effect of over 50% in size
Procedure, shortened: as §1

[5] = qHTS RealTime-Glo MT Cell Viability Assay in HepG2 cells - 8 hour (AID 1224873); note: nearly all actives have a fitted effect of over 55% in size
Procedure, shortened: as §2

[6] = qHTS RealTime-Glo MT Cell Viability Assay in HEK293 cells - 40 hour (AID 1224874); conditions: RealTime-Glo luminescence, stronger effect = lower value; note: nearly all actives have a fitted effect of over 50% in size
Procedure, shortened: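 Real-time viability in HEK293: signal arises when living cells convert a prosubstrate for NanoLuc in the medium, so luminescence tracks viable cell number. Compound (23 nL, DMSO) added 5 h post-seeding; kinetic reads at 0–40 h, 37 C.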

[7] = qHTS RealTime-Glo MT Cell Viability Assay in HepG2 cells - 32 hour (AID 1224877); note: nearly all actives have a fitted effect of over 55% in size
Procedure, shortened: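 qHTS, HepG2, 600 cells/well, RealTime-Glo (NanoLuc + prosubstrate) added with cells; 5 h preincubation; DMSO compound addition; 37 C; luminescence at 0/8/16/24/32/40 h.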

[8] = A CellTox Green Cytotoxicity Assay to monitor cytotoxicity in HEK293 cells - 24 hour (AID 1224875); note: series mostly up to about 77 µM; nearly all actives have a fitted effect of over 45% in size
Procedure, shortened: as §3

[9] = A CellTox Green Cytotoxicity Assay to monitor cytotoxicity in HepG2 cells - 16 hour (AID 1224876); note: nearly all actives have a fitted effect of over 45% in size
Procedure, shortened: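 Cells and non-lytic dye reagent are dispensed together (600 HepG2 cells/well) and incubated 5 h before DMSO compound transfer. Kinetic fluorescence is then recorded in the same wells during 40 h at 37 C.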
% is set by controls: 0 for no effect and ±100 for the full control effect.

CCCCCCCC(=O)N(C)C
inactive: outcome [1] | outcome [2] | Potency [3] | outcome [4] | outcome [5] | max response [6] 4.49% | outcome [7]

Clc1ccc2c(c1)Nc1ccccc1S2
inactive: outcome [1] | outcome [2] | Potency [3] | outcome [4] | outcome [5] | max response [6] -17.2% | outcome [7]

CCCCCCCCCCCC(C)=O
inactive: outcome [1] | outcome [2] | Potency [3] | outcome [5] | max response [6] 0.63% | Potency [8] | Potency [9]

CCCCCCC(=O)c1ccccc1
inactive: outcome [1] | Potency [3] | outcome [4] | outcome [5] | max response [6] -0.886% | Potency [8] | Potency [9] | outcome [7]
